Potency and outcome data for 20 molecules are collected here from PubChem BioAssay (NCATS).

Records with an inconclusive call do not appear. The source made the active and inactive calls. Unless noted, calls come from the whole dose curve; as a rule, active = well fitted curve in the direction sought with a large enough effect; inconclusive = small, poorly fitted or top-dose-only effect, or another doubt; inactive = no such curve, though single readings can be large; an effect the other way counts as inactive or inconclusive.

Assay [1] has as its target T1, Tyrosine-protein phosphatase non-receptor type substrate 1 (Homo sapiens) + Leukocyte surface antigen CD47 (Homo sapiens) (UniProt P78324+Q08722). In words: CD47-SIRPalpha protein protein interaction - LANCE assay qHTS validation (AID 1347057; active = well fitted curve in the direction sought with a large enough effect in the signal ratio, with a control signal flat, not every such curve was filed as active; the % refers to the signal ratio; note: potency is the fitted concentration of half-maximal effect). In a few lines:
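Inhibition of soluble CD47/SIRPalpha ectodomain association by titrated compounds, measured as 665/615 nm time-resolved FRET ratio after sequential 30 min room-temperature incubations.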

Assay [2] deals with T1, Tyrosine-protein phosphatase non-receptor type substrate 1 (Homo sapiens) + Leukocyte surface antigen CD47 (Homo sapiens). In words: CD47-SIRPalpha protein protein interaction - HTRF assay qHTS validation (AID 1347058; active = well fitted curve in the direction sought with a large enough effect in the signal ratio, not every such curve was filed as active; the % refers to the signal ratio; note: series mostly up to about 38 µM). In a few lines:
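Soluble extracellular domains (6His-CD47, Avi-tag-biotinylated SIRPalpha) in PBS pH 7.4 with 0.05% IGEPAL CA-630. Compounds were preincubated 30 min at RT with CD47 and anti-His-Eu, then SIRPalpha and SAV-XL665 were added. TR-FRET 665/615 ratio.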
(In general: In TR-FRET formats the signal depends on donor and acceptor labels being close together.)

Assay [3] has the same target. The assay can be described thus: CD47-SIRPalpha protein protein interaction - Alpha assay qHTS validation (AID 1347059).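 Note: bead proximity luminescence from CD47 binding SIRPalpha after compound preincubation with SIRPalpha.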 Note: potency is the fitted concentration of half-maximal effect. In a few lines: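 SIRPalpha-biotin 25 nM + cpd, 30 min RT, dark; add CD47-His 12.5 nM, 30 min; add Ni-NTA/SAV beads 10 ug/mL, 30 min; AlphaScreen. Buffer PBS pH 7.4 + 0.05% IGEPAL CA-630. Non-biotinylated SIRPalpha as control inhibitor.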
Assay [4] is described as follows: qHTS for Inhibitors of the Functional Ribonucleoprotein Complex (vRNP) of Lassa (LASV) Arenavirus: LASV Primary Screen - GLuc reporter signal (AID 1347082; calls by dose curve; tested in HEK293 reporter line; note: nearly all actives have a fitted effect of over 60% in size; note: potency is the fitted concentration of half-maximal effect).
Assay [5] can be described thus: qHTS for Inhibitors of the Functional Ribonucleoprotein Complex (vRNP) of Lassa (LASV) Arenavirus: Viability assay - alamar blue signal for LASV Primary Screen (AID 1347083; calls by dose curve; tested in HEK293 reporter line; note: nearly all actives have a fitted effect of over 80% in size; note: potency is the fitted concentration of half-maximal effect).
Assay [6] in a line: qHTS for Inhibitors of the Functional Ribonucleoprotein Complex (vRNP) of Lymphocytic Choriomeningitis Arenaviruses (LCMV): Viability assay - alamar blue signal for LCMV Primary Screen (AID 1347085; calls by dose curve; tested in HEK293 reporter line; note: series mostly up to about 57 µM; nearly all actives have a fitted effect of over 80% in size). (In qHTS, concentration-response curves come from the screen itself.)
Assay [7] addresses Nucleoprotein (Lymphocytic choriomeningitis virus (strain Armstrong)) (UniProt P09992). The assay can be described thus: qHTS for Inhibitors of the Functional Ribonucleoprotein Complex (vRNP) of Lymphocytic Choriomeningitis Arenaviruses (LCMV): LCMV Primary Screen - GLuc reporter signal (AID 1347086; calls by dose curve; note: series mostly up to about 57 µM; nearly all actives have a fitted effect of over 70% in size).
Assay [8] has as its target Parathyroid hormone/parathyroid hormone-related peptide receptor (Homo sapiens) (UniProt Q03431). In words: qHTS for PTHR1 Agonists: Optimization Screen against the NCGC LOPAC library (AID 1347079).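 Note: GloSensor cAMP luminescence in HEK-293 GP2 cells expressing human PTHR1 with IBMX.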 In a few lines:
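Signal increase flags agonism. GP2 cells, derived from HEK-293, express human PTHR1 and a GloSensor cAMP construct.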

T1 sequence (P78324 whole entry, looked up, the tested form may be a part): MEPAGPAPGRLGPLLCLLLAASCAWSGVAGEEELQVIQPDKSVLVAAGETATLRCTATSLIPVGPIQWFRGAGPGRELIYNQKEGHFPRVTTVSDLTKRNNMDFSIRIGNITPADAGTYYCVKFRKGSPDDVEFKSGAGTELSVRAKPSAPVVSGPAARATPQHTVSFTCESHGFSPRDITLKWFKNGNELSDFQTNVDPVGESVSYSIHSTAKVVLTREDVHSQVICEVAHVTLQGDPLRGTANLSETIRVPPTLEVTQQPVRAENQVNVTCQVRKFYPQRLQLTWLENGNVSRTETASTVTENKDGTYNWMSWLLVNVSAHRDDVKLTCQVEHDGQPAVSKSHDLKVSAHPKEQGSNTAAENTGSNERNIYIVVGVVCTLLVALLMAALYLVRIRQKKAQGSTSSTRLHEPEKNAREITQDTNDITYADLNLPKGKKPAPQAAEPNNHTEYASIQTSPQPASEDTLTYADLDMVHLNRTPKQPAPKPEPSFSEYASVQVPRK
T1 sequence (Q08722 whole entry, looked up, the tested form may be a part): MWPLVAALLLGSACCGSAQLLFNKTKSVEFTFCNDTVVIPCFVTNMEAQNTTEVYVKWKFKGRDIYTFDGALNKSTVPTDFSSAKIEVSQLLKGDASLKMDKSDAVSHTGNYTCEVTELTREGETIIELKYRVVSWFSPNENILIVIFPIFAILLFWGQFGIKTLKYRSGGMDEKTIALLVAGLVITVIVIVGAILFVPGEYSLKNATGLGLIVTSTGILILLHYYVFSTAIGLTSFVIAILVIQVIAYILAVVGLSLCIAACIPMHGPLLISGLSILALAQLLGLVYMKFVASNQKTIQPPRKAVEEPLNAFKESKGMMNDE
Chain of Nucleoprotein (Lymphocytic choriomeningitis virus (strain Armstrong)) (P09992 whole entry, looked up): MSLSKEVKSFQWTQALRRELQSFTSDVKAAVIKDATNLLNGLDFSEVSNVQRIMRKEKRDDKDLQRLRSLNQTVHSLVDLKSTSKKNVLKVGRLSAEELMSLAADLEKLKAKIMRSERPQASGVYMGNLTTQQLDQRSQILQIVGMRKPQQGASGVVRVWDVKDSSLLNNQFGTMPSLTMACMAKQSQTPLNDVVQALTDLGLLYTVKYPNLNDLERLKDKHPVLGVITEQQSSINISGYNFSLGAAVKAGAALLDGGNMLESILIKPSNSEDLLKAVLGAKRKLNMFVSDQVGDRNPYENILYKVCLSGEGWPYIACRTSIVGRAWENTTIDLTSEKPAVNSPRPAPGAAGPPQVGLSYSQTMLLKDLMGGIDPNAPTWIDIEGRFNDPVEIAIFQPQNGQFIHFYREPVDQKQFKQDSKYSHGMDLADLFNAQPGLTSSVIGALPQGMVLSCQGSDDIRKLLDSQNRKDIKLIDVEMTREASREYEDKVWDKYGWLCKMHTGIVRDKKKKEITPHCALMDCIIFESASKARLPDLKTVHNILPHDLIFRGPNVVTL
Chain of Parathyroid hormone/parathyroid hormone-related peptide receptor (Homo sapiens) (Q03431 whole entry, looked up): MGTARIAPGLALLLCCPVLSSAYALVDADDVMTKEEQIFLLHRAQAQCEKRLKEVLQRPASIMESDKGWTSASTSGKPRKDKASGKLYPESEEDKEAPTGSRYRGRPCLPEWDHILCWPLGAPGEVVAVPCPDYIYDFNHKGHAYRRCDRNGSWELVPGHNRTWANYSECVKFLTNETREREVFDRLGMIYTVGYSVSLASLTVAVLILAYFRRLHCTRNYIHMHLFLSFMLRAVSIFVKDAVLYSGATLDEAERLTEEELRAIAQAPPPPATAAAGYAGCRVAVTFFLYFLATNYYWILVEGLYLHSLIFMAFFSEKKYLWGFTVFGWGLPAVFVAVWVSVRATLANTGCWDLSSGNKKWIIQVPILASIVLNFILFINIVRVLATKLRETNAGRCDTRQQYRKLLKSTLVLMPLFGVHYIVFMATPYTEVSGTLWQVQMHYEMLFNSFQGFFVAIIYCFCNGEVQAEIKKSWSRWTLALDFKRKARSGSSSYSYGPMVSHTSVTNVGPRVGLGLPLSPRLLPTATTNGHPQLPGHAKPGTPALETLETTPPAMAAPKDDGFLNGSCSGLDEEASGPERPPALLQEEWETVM

With `OCc1cnc[nH]1`, the Potency entry in assay [1], in assay [3], in assay [4], in assay [5], in assay [6] and in assay [7] was “inactive” throughout. In addition, the outcome in assay [2] was inactive.
On to `CO[C@H]1CC=C2CCN3CCC4=C(CC(=O)OC4)[C@]23C1`, for which the Potency entry in assay [1], in assay [3], in assay [8], in assay [4], in assay [5] and in assay [6] was “inactive” in each case. In addition, the Potency result in assay [7] is “inactive”. Also, the outcome in assay [2] was inactive.
With `C[C@H](N)CN1CCc2ccc(Br)cc21`, the Potency result in assay [1], in assay [3], in assay [8], in assay [4], in assay [5] and in assay [6] was “inactive” each time. For the same molecule, the Potency result in assay [7] was “inactive”.
As to `Oc1ccc2c3c1O[C@H]1c4oc5ccccc5c4C[C@@]4(O)C(C2)N(CC2CC2)CCC314` (stereo not given in full), the Potency entry in assay [1], in assay [8], in assay [5] and in assay [6] was “inactive” throughout. Moreover, the result in assay [2] was inactive.
For `CN1CC[C@@]2(C)c3cc(O)ccc3N(C)C12` (stereo not given in full), the Potency result in assay [1], in assay [3], in assay [8], in assay [4], in assay [5] and in assay [6] was “inactive” each time. In addition, the Potency result in assay [7] was “inactive”.
Regarding `CCNC(=O)[C@H]1O[C@@H](n2cnc3c(N)ncnc32)[C@H](O)[C@@H]1O`, the Potency result in assay [1], in assay [3], in assay [8], in assay [4], in assay [5] and in assay [6] was “inactive” throughout. Also, in assay [7], the Potency entry was “inactive”.
Turning to `O=[N+]([O-])c1ccc2nc(N3CCNCC3)ccc2c1`, the Potency entry in assay [1], in assay [3], in assay [8], in assay [4], in assay [5] and in assay [6] was “inactive” each time. Besides, the Potency entry in assay [7] is “inactive”.
Consider `CN1CCc2cccc(Cl)c2CC1`, for which the Potency entry in assay [1], in assay [3], in assay [8], in assay [4], in assay [5] and in assay [6] was “inactive” in each case. In addition, the Potency result in assay [7] was “inactive”.
`C=CCN1C[C@@H](C)N([C@H](c2ccc(C(=O)N(CC)CC)cc2)c2cccc(OC)c2)C[C@@H]1C`: the Potency result in assay [1], in assay [3] and in assay [8] was “inactive” in each case.
For the molecule `CC(=O)OCC1=C(C(=O)O)N2C(=O)[C@@H](NC(=O)CCC[C@@H](N)C(=O)O)[C@H]2SC1`, the Potency was 4.65 µM (active) in assay [1] and 414 nM (active) in assay [3]. Besides, the Potency entry in assay [8], in assay [4], in assay [5], in assay [6] and in assay [7] was “inactive” each time.
Consider `Cc1[nH]c2ccc(O)cc2c1CCN`, for which the Potency result in assay [1], in assay [3], in assay [8], in assay [4], in assay [5] and in assay [6] was “inactive” throughout. In assay [7], the Potency result was “inactive”.
In the case of `O=[N+]([O-])c1cc(O)c(O)c([N+](=O)[O-])c1`, the Potency result in assay [1], in assay [3], in assay [8], in assay [4], in assay [5] and in assay [6] was “inactive” each time. Besides, the Potency entry in assay [7] is “inactive”.
On to `CC12NC(Cc3ccccc31)c1ccccc12` (stereo not given), for which the Potency entry in assay [1], in assay [3], in assay [8], in assay [4], in assay [5] and in assay [6] was “inactive” in each case. Further, in assay [7], the Potency entry was “inactive”.
As to `CNc1ccc2oc(C[C@H]3O[C@@]4(CC[C@H]3C)O[C@H]([C@H](C)C(=O)c3ccc[nH]3)[C@H](C)C[C@H]4C)nc2c1C(=O)O`, the Potency entry in assay [1], in assay [3], in assay [8], in assay [6] and in assay [7] was “inactive” in each case. The Potency was 7.08 µM (active) in assay [4] and 11.2 µM (active) in assay [5].
On to `NCCCP(=O)(O)O`, for which the Potency entry in assay [1], in assay [3], in assay [8], in assay [4], in assay [5] and in assay [6] was “inactive” throughout. Moreover, the Potency result in assay [7] was “inactive”.
For the molecule `COC(=O)N1CCN(C(=O)Cc2ccc(Cl)c(Cl)c2)C(CN2CCCC2)C1` (stereo not given), the Potency entry in assay [1], in assay [3], in assay [8], in assay [4], in assay [5] and in assay [6] was “inactive” each time. For the same molecule, the Potency entry in assay [7] was “inactive”.
On to `CCCN(CCC)C1Cc2cc(OC)c(OC)cc2C1`, for which the Potency entry in assay [1], in assay [3], in assay [8], in assay [4], in assay [5] and in assay [6] was “inactive” throughout. Besides, the Potency entry in assay [7] was “inactive”.
As for `O=c1ccc2[nH]cc(C3=CCNCC3)c2[nH]1`, the Potency result in assay [1] and in assay [3] was “inactive” throughout.
Regarding `CCN1C[C@@]2(COC)C3[C@@H](OC)C4[C@@H]1C3([C@@H]1C[C@]3(O)[C@H](OC(=O)c5ccccc5)[C@@H]1[C@]4(OC(C)=O)[C@@H](O)[C@@H]3OC)[C@H](OC)C[C@H]2O`, the Potency entry in assay [1], in assay [3], in assay [8], in assay [4], in assay [5] and in assay [6] was “inactive” each time. In addition, the Potency result in assay [7] was “inactive”.
In the case of `NC(=O)c1ccc(OCC(O)CN2CC=C(c3ccc(F)cc3)CC2)cc1` (stereo not given), the Potency result in assay [1], in assay [3], in assay [8], in assay [4], in assay [5] and in assay [6] was “inactive” each time. The Potency result in assay [7] is “inactive”.
